Each structure is given as a SMILES string. Activity calls are given as the source filed them. How the source made its calls: active means hit-call score of the fitted dose curve at least 0.9, where 1 is the maximum; inactive means score below 0.9.

Sequence of human Leukotriene Receptor CysLT1, CYSLTR1 (gene 10800) (Q9Y271 whole entry, looked up): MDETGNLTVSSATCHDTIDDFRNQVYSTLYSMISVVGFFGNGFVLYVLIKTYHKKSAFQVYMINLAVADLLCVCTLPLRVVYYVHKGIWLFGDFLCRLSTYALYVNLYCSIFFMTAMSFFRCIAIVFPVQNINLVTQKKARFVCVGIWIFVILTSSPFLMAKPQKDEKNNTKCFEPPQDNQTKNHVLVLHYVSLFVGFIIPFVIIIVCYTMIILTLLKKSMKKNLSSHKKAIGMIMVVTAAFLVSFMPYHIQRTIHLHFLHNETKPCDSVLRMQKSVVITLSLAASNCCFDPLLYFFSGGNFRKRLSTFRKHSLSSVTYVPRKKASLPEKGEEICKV

This assay has as its target human Leukotriene Receptor CysLT1, CYSLTR1 (gene 10800) (UniProt Q9Y271). Put plainly: ERF_FR_GPCR_hCYSLTR1: Eurofins (ERF) G Protein-Coupled Receptor (GPCR) Radioligand Binding LeadHunter Assay for human Leukotriene Receptor CysLT1 Agonism. As to the method: ERF_FR_GPCR_hCYSLTR1 is a biochemical, single-readout assay that uses extracted gene-proteins in a cell-free assay. Measurements were taken 1 hour after chemical dosing in a 96-well plate. See CysLT1 Human Leukotriene GPCR Binding (Agonist Radioligand) Assay, Cerep.ERF_FR_GPCR_hCYSLTR1 is an assay component calculated from the ERF_FR_GPCR_hCYSLTR1 assay. It is designed to measure radioligand binding using a type of binding reporter as detected by scintillation counting with radiometry technology.Data from the assay component ERF_FR_GPCR_hCYSLTR1 was analyzed at the assay endpoint, ERF_FR_GPCR_hCYSLTR1, in the positive analysis fitting direction relative to DMSO as the negative control and baseline of activity. Using a type of binding reporter, gain-of-signal activity can be used to understand changes in binding as they relate to gene CYSLTR1. To generalize the intended target to other relatable targets, this assay endpoint is annotated to the gpcr intended target family, where the subfamily is leukotriene.
Human cells are incubated for 60 minutes at room temprature with [3H]LTD4 ligand (0.3 nM) and leukotriene D4 as control inhibitor.Test Sample Requirements: Minimum for 1) Screen: 60 ul of 10 mM stock -OR- 1 mg (pre-weighed) for 10 uM final testing. 2) Dose Response: 90 ul of 10 mM stock -OR- 1 mg (pre-weighed) for a top concentration at 10 uM.
Consider `O=C(/C=C/c1ccc(O)cc1)CC(=O)/C=C/c1ccc(O)cc1`, for which the concentration at half-maximal activity (AC50) was 5 µM (active).

By AC50 is commonly meant the concentration at which the activity in the assay is half-maximal.
